The target in assay [1] is alpha-glucosidase (Oryza sativa, rice) (UniProt Q653V4). The experiment in a line: Counterscreen for Glucocerebrosidase Inhibitors: qHTS Assay for Rice alpha-Glucosidase at pH 5.0 (AID 997).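 Further: 0% = full activity with enzyme and -100% = basal without enzyme.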 The essentials: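 Rice alpha-glucosidase (4 nM final) with 400 uM 4-methylumbelliferyl-alpha-D-glucopyranoside in citrate buffer pH 5.0, 20 min at room temperature, stopped at pH 10; fluorescence 365/440 nm, compounds 0.7 nM–77 uM, AC50 from Hill fits.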
A general note: The purpose of a counterscreen is to sort out artefacts and off-target activity.

Assay [2] in a line: Validation of Assay for Modulators of Lamin A Splicing (AID 1459; active means well fitted curve in the direction sought with a large enough effect in the signal ratio; the % refers to the signal ratio;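 further: cells exposed to compound for two days before reading; 0% is about no effect; ratio rise marks activators and ratio drop marks inhibitors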). The essentials:
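Readout: ratio of GFP (500-530 nm) to RFP (575-640 nm) total object intensity by 488 nm laser-scanning cytometry after 48 hrs. Cells were HeLa S3 clones carrying lamin A-EGFP minigene plus DsRed2 viability reporter; vehicle 0.5% DMSO final.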

Assay [3] can be described thus: qHTS Assay for Lipid Storage Modulators (AID 1519; calls by dose curve; on activity change, negative = inhibition: on the % scale 0 is the no-effect control and ±100 the full control effect). The settings on record: Drosophila S3 cells, BODIPY lipid droplet/cell ratio, laser cytometry, cells loaded with oleic acid. The essentials: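 Cells seeded at 5,000 per well were treated with compounds over a concentration series and loaded with oleic acid (400 uM, as added). Lipid droplet fluorescence (488 nm excitation, 500-530 nm channel) was read by laser-scanning cytometry and normalized to 20 uM Triacsin C.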

Assay [4] deals with DNA repair nuclease/redox regulator APEX1 (Homo sapiens) (UniProt P27695). The experiment in a line: qHTS Validation Assay for Inhibitors of the Human Apurinic/apyrimidinic Endonuclease 1 (APE1) (AID 1705;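 further: TAMRA fluorescence gain over two minutes as APE1 cuts a quenched THF abasic duplex; on the % scale 0 is the no-effect control and ±100 the full control effect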). The method in brief:
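Read-out: TAMRA fluorescence (525 nm ex, 598 nm em) from cleavage of a quenched THF abasic-site duplex, 50 nM final; activity taken as intensity change between third and first of three reads 60 s apart.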

A short description of assay [5]: Counterscreen for APE1 Inhibitors: Fluorescent Dye Displacement Validation Assay (AID 1707).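 Further: plate controls were ThO with dsDNA and no compound for no effect and ThO without dsDNA for full effect.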 The method in brief:
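ThO 250 nM + dsDNA 50 nM (THF abasic site, 5'-TAMRA), Tris-HCl pH7.5/50mM NaCl/2 mM MgCl2/0.01% Tween-20; compounds pin-transferred; ex 480/em 540 nm endpoint. Neutral = no compound; no-DNA ThO wells = negative control.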

The target of assay [6] is Endonuclease 4 (Escherichia coli (strain K12)) (UniProt P0A6C1). The assay can be described thus: Counterscreen for APE1 Inhibitors: qHTS Validation Assay for Inhibitors of Endonuclease IV (AID 1708). Further: on the % scale 0 is the no-effect control and ±100 the full control effect. The essentials: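 Concentration-response counterscreen run identically to the APE1 assay: 15 min room-temperature preincubation of 2 nM enzyme with compound, reaction started with 50 nM quenched abasic DNA, progress taken from kinetic fluorescence.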

Assay [7] in a line: qHTS for differential inhibitors of proliferation of Plasmodium falciparum line 7G8 (AID 1815;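 further: parasite growth measured after three days of incubation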; further: potency means the concentration at half of the fitted maximal effect;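 on activity change, negative = inhibition: plate controls were vehicle wells for no effect and reference inhibitor wells for full effect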). (qHTS replaces the single test concentration by a dilution series.)
A short description of assay [8]: qHTS for differential inhibitors of proliferation of Plasmodium falciparum line GB4 (AID 1816).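 Further: parasite growth measured after 72 h incubation.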 Further: potency means the concentration at half of the fitted maximal effect.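 On activity change, negative = inhibition: 0% = vehicle DMSO and -100% = reference inhibitor.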 The settings on record: Potency: Plasmodium falciparum GB4 proliferation inhibition.
Assay [9] in a line: qHTS for differential inhibitors of proliferation of Plasmodium falciparum line 3D7 (AID 1876).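 Further: parasite growth measured after three days of culture; 0% = vehicle wells and -100% = reference inhibitor wells.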
A short description of assay [10]: qHTS for differential inhibitors of proliferation of Plasmodium falciparum line D10 (AID 1877).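 Further: parasites grown with compound for 72 h before DNA staining; plate controls were vehicle wells for no effect and reference inhibitor wells for full effect.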
Assay [11] can be described thus: qHTS for differential inhibitors of proliferation of Plasmodium falciparum line Dd2 (AID 1882).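 Further: plate controls were DMSO vehicle for no effect and 0.29 µM artemisinin for full effect; nearly all actives have a fitted effect of over 65% in size.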 The settings on record: Potency: Plasmodium falciparum Dd2 proliferation inhibition. The method in brief:
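Dd2-infected erythrocytes (0.3% parasitemia, 2.5% hematocrit final) incubated with compound 72 h at 37 C, 5% CO2; lysed with saponin/Triton buffer containing SYBR Green I, incubated overnight in the dark, then read by fluorescence (485/535 nm). Normalized to 0.29 uM artemisinin and DMSO.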

Assay [12] can be described thus: qHTS for differential inhibitors of proliferation of Plasmodium falciparum line W2 (AID 1883).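 Further: parasites grown with compound for 72 h before lysis and staining.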 Further: potency means the concentration at half of the fitted maximal effect.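 On activity change, negative = inhibition: 0% = vehicle wells and -100% = control inhibitor wells.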 Particulars: Potency: Plasmodium falciparum W2 proliferation inhibition.
A short description of assay [13]: qHTS for differential inhibitors of proliferation of Plasmodium falciparum line HB3 (AID 1886).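 Further: parasites grown with compound for 72 h before SYBR Green readout.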 Further: potency means the concentration at half of the fitted maximal effect.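 On activity change, negative = inhibition: plate controls were vehicle for no effect and reference inhibitor for full effect.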 Particulars: Potency: Plasmodium falciparum HB3 proliferation inhibition.
Assay [14] in a line: qHTS Assay for Modulators of Human Peripheral Myelin Protein 22 (PMP22) Expression/Activity (AID 1967; active means well fitted curve in the direction sought with a large enough effect in the signal ratio; the % refers to the signal ratio;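 further: 0% = untreated cells and 100% end not stated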). The method in brief: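 Mouse MSC80 Schwann line, Pmp22 promoter–CBG68 reporter, EF-alpha–CBR internal control. 24h compound exposure, 37 °C/5% CO2, DMEM + 10% FBS. Readout: corrected green/red luminescence ratio, normalized to untreated cells; concentration-response curves fitted and classified.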

Assay [15] deals with Ferritin light chain (Equus caballus) (UniProt P02791). The assay can be described thus: qHTS Validation Assay for Identification of Novel General Anesthetics (AID 2323). Further: on the % scale 0 is the no-effect control and ±100 the full control effect. The method in brief: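 10 uM horse-spleen apoferritin + 1-AMA (50% saturated, PBS); cpd pin-transferred, 10 min RT. Ex 380/Em 535 nm endpoint. Activity normalized between free 1-AMA and 1-AMA/apoferritin; 4-parameter Hill fit of concentration-response.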

Assay [16] deals with ATP-dependent DNA helicase Q1 (Homo sapiens) (UniProt P46063). The experiment in a line: qHTS Validation Assay for Inhibitors of RecQ-Like Dna Helicase 1 (RECQ1) (AID 2353).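 Further: plate controls were DMSO vehicle for no effect and enzyme-free control for full effect.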 The method in brief: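 50 nM RECQ1T1 preincubated 15 min with compound in Tris pH 8.0 buffer with MgCl2, DTT, Tween-20 and 2.5 ug/ml poly(dI-dC); started with 200 nM TAMRA/BHQ-2 forked duplex and 2 mM ATP. Unwinding read as fluorescence (525/598 nm), two reads 2 h apart.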

Assay [17] can be described thus: Cytometric Cell-Based qHTS for Inhibitors of the mTORC1 Signaling Pathway in MEF (Tsc2-/-, p53-/-) Cells (AID 2660).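 Further: percent of cells above a phospho-rpS6 to PI ratio cutoff in each well; plate controls were DMSO for no effect and rapamycin for full effect.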 The method in brief: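 Percent of cells positive for normalized phospho-S6 staining is reported, with the cutoff set from rapamycin (7.5 nM) versus DMSO wells. Tsc2-/-, p53-/- MEFs received compound for 24 hrs.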
Assay [18] in a line: High Content Imaging Cell-Based qHTS for Inhibitors of the mTORC1 Signaling Pathway in MEF (Tsc2-/-, p53-/-) Cells (AID 2666).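 Further: percent of cells scored positive for phospho-rpS6 Ser235/236 immunostaining by imaging.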 Particulars: at 38.3 µM (top of the series). The method in brief: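 Read-out: % positive cells per well, with thresholds from highest- and lowest-signal wells, based on phospho-rpS6 (Ser235/236) intensity normalized to Hoechst nuclear stain. Cells: Tsc2-/-, p53-/- MEFs carrying empty vector; compound 24 hrs, 37 degree Celsius.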

The mark [19] stands for this setting: measured here: cell count channel max response.
Setting [20] is: measured here: lipid channel max response.

“And” between values parts separate entries of the source, which are not always exact repeats. Equal entries are not always repeated. Records with an inconclusive call do not appear. The source made the active and inactive calls. Unless noted, the call rests on the fitted dose curve; in most records, active means well fitted curve in the direction sought with a large enough effect; inconclusive means small, poorly fitted or top-dose-only effect, or another doubt; inactive means no such curve, though single readings can be large; an effect the other way counts as inactive or inconclusive.

Sequence of DNA repair nuclease/redox regulator APEX1 (Homo sapiens) (P27695 whole entry, looked up): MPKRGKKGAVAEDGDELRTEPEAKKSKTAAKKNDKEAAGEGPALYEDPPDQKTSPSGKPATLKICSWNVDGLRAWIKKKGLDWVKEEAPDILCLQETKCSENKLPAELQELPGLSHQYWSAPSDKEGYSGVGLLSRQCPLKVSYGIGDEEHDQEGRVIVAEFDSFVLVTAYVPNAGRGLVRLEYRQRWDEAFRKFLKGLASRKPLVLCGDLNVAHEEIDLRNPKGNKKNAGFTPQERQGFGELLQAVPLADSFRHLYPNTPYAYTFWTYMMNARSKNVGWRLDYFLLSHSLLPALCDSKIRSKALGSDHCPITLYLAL
Sequence of ATP-dependent DNA helicase Q1 (Homo sapiens) (P46063 whole entry, looked up): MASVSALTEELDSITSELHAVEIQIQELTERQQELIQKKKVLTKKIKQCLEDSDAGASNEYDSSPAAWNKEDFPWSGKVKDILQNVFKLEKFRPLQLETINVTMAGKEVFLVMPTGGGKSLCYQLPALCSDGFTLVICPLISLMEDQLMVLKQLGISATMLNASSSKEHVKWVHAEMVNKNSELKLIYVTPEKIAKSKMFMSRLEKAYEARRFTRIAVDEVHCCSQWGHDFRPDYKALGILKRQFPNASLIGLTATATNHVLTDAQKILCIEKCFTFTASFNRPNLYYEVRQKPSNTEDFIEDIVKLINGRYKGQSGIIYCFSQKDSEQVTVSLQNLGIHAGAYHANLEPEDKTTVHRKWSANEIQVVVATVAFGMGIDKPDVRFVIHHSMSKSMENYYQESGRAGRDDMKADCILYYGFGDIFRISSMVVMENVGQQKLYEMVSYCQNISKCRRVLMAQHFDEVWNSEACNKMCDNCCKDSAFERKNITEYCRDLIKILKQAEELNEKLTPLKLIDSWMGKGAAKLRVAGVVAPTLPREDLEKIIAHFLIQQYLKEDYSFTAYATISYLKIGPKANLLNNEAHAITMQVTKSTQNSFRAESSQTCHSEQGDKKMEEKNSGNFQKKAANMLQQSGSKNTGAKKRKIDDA
Sequence of Ferritin light chain (Equus caballus) (P02791 2-175 limits assumed): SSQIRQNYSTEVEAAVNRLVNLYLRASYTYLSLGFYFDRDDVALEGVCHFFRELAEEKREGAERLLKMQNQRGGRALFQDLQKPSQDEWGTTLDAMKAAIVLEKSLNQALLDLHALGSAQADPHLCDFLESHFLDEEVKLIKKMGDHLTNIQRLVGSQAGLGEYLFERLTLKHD

`CC(=O)Oc1ccccc1C(=O)O`: the call in assay [1], in assay [2], in assay [4], in assay [5], in assay [6] and in assay [14] was inactive. In addition, the call in assay [15], in assay [16], in assay [17] and in assay [18] was inactive. Besides, the activity change, negative = inhibition in assay [3] (at 57.5 µM (top of the series)) is 4.32% (inactive). For the same compound, the max response in [3] (setting [19]) came out at 19.3%; in assay [3] (setting [20]) it was 27.8%. The Potency result in [7], in assay [8], in assay [9], in [10], in assay [11] and in assay [12] was “inactive” each time. The Potency entry in assay [13] was “inactive”.

Take `Cc1oncc1C(=O)Nc1ccc(C(F)(F)F)cc1`: the call in [1], in assay [2], in assay [4], in assay [5], in [6] and in assay [15] was inactive. For the same compound, the call in [16], in assay [17] and in assay [18] was inactive. Moreover, the activity change, negative = inhibition in [3] (at 25.7 µM (top of the series)) is 0.243% (inactive); in assay [3] (at 57.5 µM (top of the series)), 13.4% (inactive) and -0.067% (inactive). Moreover, the max response in [3] (setting [19]) is -14.5% and 1.19% and -29.1%; in assay [3] (setting [20]) it was -15.6% and 18.5% and -28.2%. The Potency entry in assay [7], in assay [8], in assay [10], in assay [11] and in assay [13] was “inactive” in each case.

`CCOC(=O)C1=C[C@]2(CC)CCCN3CCc4c(n1c1ccccc41)[C@@H]32`: the call in assay [2], in [4], in assay [5], in assay [6], in assay [15] and in [16] was inactive. The call in assay [17] and in [18] was inactive. For the same compound, the activity change, negative = inhibition in [3] (at 57.5 µM (top of the series)) is -17.2% (inactive). Also, the max response in assay [3] (setting [19]) was -25.8%; in assay [3] (setting [20]), -38.8%. Further, the Potency in assay [7] was 7.08 µM (active); in assay [8], 7.94 µM (active); in assay [12] it was 14.1 µM (active); in assay [13], 12.6 µM (active).

For the compound `Cc1[nH]c(=O)c(C#N)cc1-c1ccncc1`, the compound was classed as inactive in assay [1], in assay [4], in [5], in assay [6], in [15] and in [16]. Also, the result in [17] and in assay [18] was inactive. Further, the activity change, negative = inhibition in assay [3] (at 25.7 µM (top of the series)) is 2.58% (inactive); in assay [3] (at 57.5 µM (top of the series)), -0.858% (inactive). The max response was -8.19% and -12.8% in [3] (setting [19]); -4.74% and -14.2% in assay [3] (setting [20]). Further, the Potency entry in assay [7], in assay [8], in [9], in assay [10], in assay [11] and in assay [12] was “inactive” throughout. Besides, the Potency entry in [13] is “inactive”.

As to `Clc1cccc(Cl)c1NC1=NCCN1`, the compound was called inactive in assay [1], in assay [4], in [5], in assay [6], in [15] and in assay [16]. Also, the outcome in assay [17] and in [18] was inactive. In addition, the activity change, negative = inhibition in assay [3] (at 25.7 µM (top of the series)) was -3.52% (inactive); in assay [3] (at 57.5 µM (top of the series)) it was 4.4% (inactive) and 1.2% (inactive). Moreover, the max response was 3.68% and -5.77% and -17.1% in assay [3] (setting [19]); -1.31% and -6% and -15.4% in assay [3] (setting [20]). Besides, the Potency result in assay [7], in assay [9], in assay [10], in assay [11] and in assay [13] was “inactive” throughout.

The values are drawn from PubChem BioAssay (NCATS).
